Several values for one entry are separate records, joined by “and”; a condition that tells them apart may be missing. Equal entries are not always repeated. Results filed as inconclusive are left out. A call without a number means that no potency is given here. Activity calls are given as the source filed them. Calls come from the whole dose curve; as a rule, active = well fitted activation curve with a large enough effect in the repeat runs; inconclusive = weak or mixed curves, or effect the other way; inactive = no such curve, though single readings can be large or run the other way.
Assay: qHTS assay to identify small molecule agonists of the retinoic acid receptor (RAR) signaling pathway (AID 1159553)
Conditions: C3RL4 RARE luciferase reporter, agonist, 6 h; series mostly up to 73.3 µM
From the text: National Center for Advancing Translational Sciences [NCATS] NIH Chemical Genomics Center [NCGC] U.S. Environmental Protection Agency [EPA] National Institutes of Environmental Health Sciences [NIEHS] National Toxicology Program [NTP] Assay overview: All-trans Retinoic acid (atRA) is the potent natural metabolite of retinol and plays an important role in normal embryonic development and maintenance of cellular phenotype in adult animals. atRA is the activating ligand for the retinoic acid receptors (RARs) which form heterodimers with retinoid X receptors (RXRs) on the retinoic acid response element (RARE). Through activation of the RAR/RXRs nuclear receptors, atRA regulates the transcription of a large number of protein-coding genes and regulatory RNAs. Intracellular levels of atRA are controlled by the retinol signaling pathway (RSP) that regulates the biosynthesis and catabolism of atRA to maintain physiological levels. Chemicals that interfere with the RSP can cause abnormal intracellular levels of atRA and therefore are potential developmental toxicants. To assess compounds for the potential adverse effect on embryonic development through interfering with retinol signaling, a cell-based RARE luciferase reporter gene assay was used. C3RL4 cell line (OARSA/CFSAN/FDA, Laurel, MD) was used to screen Tox21 10K compound library for identifying activators of the RSP.
Assay Protocol Summary: C3RL4 cells were seeded at 1,000/well in 5 uL of assay medium into white solid 1,536-well tissue culture plates (Greiner Bio-One North America Inc. Monroe, NC) using a Multidrop Combi (Thermo Scientific, Waltham, MA) dispenser. After incubation at 37 C and 5% CO2 for an overnight, 23 nL of compounds dissolved in DMSO, positive control or DMSO only were transferred by a Pintool station (Kalypsys, San Diego, CA). After 6 hr incubation at 37 C and 5% CO2, 5 uL of Amplite Luciferase reagent (AAT Bioquest Inc. Sunnyvale, CA) was added to each assay plate using a Flying Reagent Dispenser (FRD) (Aurora Discovery, San Diego, CA). Luminescence was quantified on a ViewLux plate reader (PerkinElmer, Waltham, MA) after 30 min incubation at room temperature.
Potency is the fitted concentration of half-maximal effect.

Row | SMILES | Potency
1 | CCOC(=O)c1ccccc1C | inactive
2 | C[C@@H]1C[C@H]2[C@@H]3CCC4=CC(=O)C=C[C@]4(C)[C@@]3(F)[C@@H](O)C[C@]2(C)[C@H]1C(=O)CO | inactive
3 | Cc1oncc1C(=O)Nc1ccc(C(F)(F)F)cc1 | 3.06 µM (active) and 2.98 µM (active)
4 | CCOc1cc(N)c(Cl)cc1C(=O)NCC1CN(Cc2ccc(F)cc2)CCO1 (stereo not given) | inactive
5 | CCCOC(=O)c1ccc(C(=O)OCCC)nc1 | 68.6 µM (active)
6 | c1cnc2c(n1)CCCC2 | inactive
7 | CCCCN(CCCC)CCCOC(=O)c1ccc(N)cc1 | inactive
8 | CCCOC(=O)c1ccc(N)cc1 | 23.7 µM (active)
9 | Cc1ccc(/C=N/n2c(-c3ccccc3)csc2=S)cc1 | inactive
10 | Fc1c(F)c(F)c(Br)c(F)c1F | inactive
11 | CCCCCCCCCCCC(=O)[O][Sn]([CH2]CCC)([CH2]CCC)[O]C(=O)CCCCCCCCCCC | inactive
12 | O=C(O)c1ccc(CO)o1 | inactive
13 | CCc1cccc(N(C)C(N)=Nc2cccc3ccccc23)c1 | inactive
14 | C=CCNc1nc(NCC=C)nc(N2CCN(C(c3ccc(F)cc3)c3ccc(F)cc3)CC2)n1 | inactive
15 | O=C(O)Cc1ccc(-c2ccccc2)cc1 | inactive
16 | CN(C)C(=O)Nc1ccc(Oc2ccc(Cl)cc2)cc1 | 61.1 µM (active)
17 | CCCCCCCCCCCC[N+](C)(C)CC(=O)[O-] | inactive
18 | CCCCCCCCCCCCCCCCBr | inactive
19 | Cc1cnc(C)c(C)n1 | inactive
20 | C[C@]12CCC(=O)C=C1C=C[C@@H]1[C@@H]2CC[C@@]2(C)[C@H]1CC[C@@]21CCC(=O)O1 | inactive

Row | SMILES | Potency
21 | COc1cc2c(N3CCN(C(=O)Nc4ccc(OC(C)C)cc4)CC3)ncnc2cc1OCCCN1CCCCC1 | inactive
22 | CCCCC/C(=C\c1ccccc1)CO | inactive
23 | O=C(O)c1cccnc1C(=O)O | inactive
24 | C/C=C/C=C/CCCCCCCO | inactive
25 | COc1cc2[nH]c(=O)[nH]c(=O)c2cc1OC | inactive
26 | CC1(C)O[C@@H]2C[C@H]3[C@@H]4CCC5=CC(=O)C=C[C@]5(C)[C@H]4[C@@H](O)C[C@]3(C)[C@]2(C(=O)CO)O1 | inactive
27 | Nc1nc(Cl)nc2c1ncn2[C@@H]1O[C@H](CO)[C@@H](O)[C@@H]1F | inactive
28 | Cc1nc2ccccc2s1 | inactive
29 | NC(=O)N(O)[C@@H]1C=C[C@H](Oc2cccc(Oc3ccc(F)cc3)c2)C1 | 61.1 µM (active)
30 | Cc1cc(OI)c(C(C)C)cc1-c1cc(C(C)C)c(OI)cc1C | inactive
31 | CCNC(=O)N1CCN(CCCC(c2ccc(F)cc2)c2ccc(F)cc2)CC1 | inactive
32 | CCCCCCCCSCCO | inactive
33 | C[N+](C)(C)CCOC(N)=O | inactive
34 | COC(=O)Nc1nc2ccc(C(=O)c3cccs3)cc2[nH]1 | inactive
35 | CC#N | inactive
36 | O=C(/C=C/c1ccccc1)OCCCc1ccccc1 | 61.1 µM (active)
37 | CC(C)CCCCCOC(=O)CCCCC(=O)OCCCCCC(C)C | inactive
38 | CC1CC(=O)NN=C1c1ccc(NCC(C)(C)NCC(O)COc2cc(Cl)ccc2C#N)cc1 (stereo not given) | inactive
39 | CC(=O)N(c1onc(C)c1C)S(=O)(=O)c1ccc(N)cc1 | inactive
40 | O=C(O)C(Cc1cc(I)c(O)c(I)c1)c1ccccc1 (stereo not given) | inactive
